High-throughput results: PubChem BioAssay, The Scripps Research Institute Molecular Screening Center
This is a sample that favours compounds with a hit; in the whole collection about 1.1% have one here.
HTR5A inv ctr: HTR5A inverse agonists in luminescence cell assay, primary screen, counter-screen for OPRM1-OPRD1 heterodimer inverse agonist project, full-deck HTS | 5-hydroxytryptamine receptor 5A (Homo sapiens), P47898 | HTR5A cell line, inverse agonism | inhibition, % at 9.3 µM | 340,000 tested, 0.083% active; in the data active = inhibition mostly above about 23%, no sharp cut-off; inactive = mostly below about 18%
Target sequence (P47898 whole entry, looked up): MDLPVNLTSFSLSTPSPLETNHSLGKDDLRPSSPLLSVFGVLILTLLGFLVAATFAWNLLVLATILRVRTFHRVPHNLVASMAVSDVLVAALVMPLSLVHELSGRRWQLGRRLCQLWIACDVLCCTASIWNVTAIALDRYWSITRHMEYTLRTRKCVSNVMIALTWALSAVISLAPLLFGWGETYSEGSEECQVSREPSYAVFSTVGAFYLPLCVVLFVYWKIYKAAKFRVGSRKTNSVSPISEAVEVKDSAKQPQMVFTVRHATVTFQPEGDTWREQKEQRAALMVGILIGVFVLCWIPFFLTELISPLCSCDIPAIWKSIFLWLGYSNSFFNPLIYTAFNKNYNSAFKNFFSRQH
MOR-DOR ag: agonists of OPRM1-OPRD1 heterodimerization, primary screen, cell-based, luminescence; Mu-type opioid receptor (Homo sapiens) + Delta-type opioid receptor (Homo sapiens), …; cells; activation, % at 9.3 µM; 340,000 tested, 0.3% active; in the data active = activation above about 18%
HTR5A ag ctr: HTR5A agonists in luminescence cell assay, primary screen, counter-screen for OPRM1-OPRD1 heterodimer agonist project, full-deck HTS; 5-hydroxytryptamine receptor 5A (Homo sapiens), P47898; cell-based; activation, % at 9.3 µM; 340,000 tested, 0.61% active; AID 504692, 2011; in the data active = activation mostly above about 9.5%, no sharp cut-off; inactive = mostly below about 7.6%
OPRM1-OPRD1 inv: inverse agonists of MOR-DOR heterodimerization, primary screen, cell-based, luminescence | Mu-type opioid receptor (Homo sapiens) + Delta-type opioid receptor (Homo sapiens), … | cell-based MOR-DOR heterodimer luminescence, inverse agonism | 340,000 tested, 0.21% active | inhibition, % at 9.3 µM | AID 504357, 2011; in the data active = inhibition above about 22%, passing the limit was not always enough
MOR-DOR inv conf: inverse agonists of MOR-DOR heterodimerization, confirmation, cell-based, luminescence. 580 tested, 20% active. shares compounds with OPRM1-OPRD1 inv. AID 504900, 2011. inhibition, % at 9.3 µM. cells expressing OPRM1/OPRD1 heterodimer; in the data active = inhibition above about 32%
HTR5A inv ctr2: HTR5A inverse agonists, counter-screen for OPRM1-OPRD1 inverse agonist project, cell-based, luminescence; inhibition, % at 9.3 µM; AID 504914, 2011; shares compounds with OPRM1-OPRD1 inv; HTR5A-expressing cells, inverse agonism; 580 tested, under 10 active; call rule not given here
Each line names hits and unclear results; the compound was inactive in the other large screens (follow-up assays come after a bar, where shown).

COc1ccc(N=CC2=C(O)CC(c3ccccc3)CC2=O)c(OC)c1 (stereo not given)	none
CCC(OC(=O)CN1C(=O)C(=O)c2ccccc21)C(=O)Nc1ccccc1OC (stereo not given)	HTR5A inv ctr 23, OPRM1-OPRD1 inv 49 | MOR-DOR inv conf inactive | HTR5A inv ctr2 inactive
COc1ccc(CC(=O)OCC(=O)NC2CCCCCC2)cc1OC	none
CC(C(=O)OCC(=O)c1cccc([N+](=O)[O-])c1)N1C(=O)C2C3C=CC(C3)C2C1=O (stereo not given)	OPRM1-OPRD1 inv 48 | MOR-DOR inv conf inactive | HTR5A inv ctr2 inactive
Clc1ccc(-c2c(C3=NCCCN3)nnn2-c2ccc(Cl)cc2)cc1	none
O=c1[nH]c(-c2ccccn2)nc2sc(-c3ccccc3)cc12	OPRM1-OPRD1 inv 33 | MOR-DOR inv conf inactive | HTR5A inv ctr2 inactive
O=C(O)C1CC=CCC1C(=O)NCc1ccc(Cl)c(Cl)c1 (stereo not given)	none
CCC(CC)C(=O)c1c[nH]c(C(=O)NCc2cccs2)c1	none
Cc1cc(C(=O)NNc2ccc(Cl)cc2)no1	OPRM1-OPRD1 inv 35.1 | MOR-DOR inv conf inactive | HTR5A inv ctr2 inactive
COCC(C)OC(=O)c1c(N)n(CC(C)C)c2nc3ccccc3nc12 (stereo not given)	OPRM1-OPRD1 inv 59 | MOR-DOR inv conf 37 | HTR5A inv ctr2 inactive
Cc1ccc(C(=O)C2CC2)cc1C	none
COc1ccc2c(c1)C(=O)C(=O)N2CCS(=O)(=O)c1ccccc1	OPRM1-OPRD1 inv 70 | MOR-DOR inv conf inactive | HTR5A inv ctr2 inactive
Cc1ccc(S(=O)(=O)Nc2cccc3cccnc23)cc1	OPRM1-OPRD1 inv 44.1 | MOR-DOR inv conf inactive | HTR5A inv ctr2 inactive
O=CN1Cc2[nH]c3ccccc3c2N(c2ccc(Cl)cc2)C1=O	OPRM1-OPRD1 inv 44 | MOR-DOR inv conf inactive | HTR5A inv ctr2 inactive
CCOc1ccc(NS(=O)(=O)c2ccc(C(=O)NCC(c3ccc(OC)cc3)N3CCCC3)cc2)cc1 (stereo not given)	OPRM1-OPRD1 inv 26 | MOR-DOR inv conf inactive | HTR5A inv ctr2 inactive
CC1CCN(C(=O)CN2C(=O)NC(C)(c3ccc4ccccc4c3)C2=O)CC1 (stereo not given)	none
Cc1nc(-c2ccccn2)nc(N(C)c2ccccc2)c1Cl	none
COc1ccc(C2=NN(CN3C(=O)C(=O)c4ccccc43)C(c3ccc(C)cc3)C2)cc1 (stereo not given)	OPRM1-OPRD1 inv 47 | MOR-DOR inv conf inactive | HTR5A inv ctr2 inactive
COC(=O)C1NN=C(C(=O)c2ccc(Cl)cc2)C1c1ccc(OC)cc1 (stereo not given)	OPRM1-OPRD1 inv 47 | MOR-DOR inv conf inactive | HTR5A inv ctr2 inactive
ON1C2CCCCC2N(O)C1c1ccccc1C(F)(F)F (stereo not given)	OPRM1-OPRD1 inv 44 | MOR-DOR inv conf inactive | HTR5A inv ctr2 inactive
CC(=O)Nc1ccc(C2(c3ccc(NC(C)=O)cc3)C(=O)Nc3ccccc32)cc1	none
COC(=O)/C(N=Nc1cccc(C(F)(F)F)c1)=C(\C)O	none
CCOC(=O)C1=C(O)/C(=C/c2ccc(-c3ccccc3C(=O)O)o2)SC1=Nc1ccc(OC)cc1	none
COc1ccc(N2COC3c4cccc5cccc(c45)C32)cc1 (stereo not given)	OPRM1-OPRD1 inv 50 | MOR-DOR inv conf inactive | HTR5A inv ctr2 inactive
COc1ccc(CNC(=O)CN(Cc2ccccc2)C(=O)CCC(=O)Nc2nccs2)cc1	none
O=C(COC(=O)/C=C/c1cc(Br)ccc1F)Nc1ccc2[nH]c(=O)[nH]c2c1	none
Cc1ccc(NC(=S)NNc2ncc(C(F)(F)F)cc2Cl)cc1	OPRM1-OPRD1 inv 55 | MOR-DOR inv conf inactive | HTR5A inv ctr2 inactive
CN(CC(=O)Nc1ccc(Cl)c(C(F)(F)F)c1)C(=O)c1cccc(N2C(=O)CCC2=O)c1	none
Cc1ccc2[nH]cc(CCNC(=O)c3ccc4c(c3)OCO4)c2c1	none
COc1ccc2c(c1)C(=O)C(=O)N2CC1COc2ccccc2O1 (stereo not given)	OPRM1-OPRD1 inv 38 | MOR-DOR inv conf inactive | HTR5A inv ctr2 inactive
CCCCNC(=S)NNC(=O)c1cc(-c2ccncc2)nc2ccccc12	OPRM1-OPRD1 inv 33 | MOR-DOR inv conf inactive | HTR5A inv ctr2 inactive
CC[C@@]1(C(=O)OC)N[C@H](CN(C)C(=O)COC)[C@@H]2C(=O)N(Cc3ccccc3)C(=O)[C@@H]21	none
CN(CC(=O)Nc1ccc(Cl)c(C(F)(F)F)c1)C(=O)c1ccccc1SCC(=O)N1CCCC1	none
CC1(C)CC(=O)C(C2(O)C(=O)Nc3ccccc32)CO1 (stereo not given)	HTR5A inv ctr 22, OPRM1-OPRD1 inv 55 | MOR-DOR inv conf inactive | HTR5A inv ctr2 inactive
CC(C(=O)O)c1ccc(C(=O)c2ccccc2)s1 (stereo not given)	none
CCN1CCN(c2ccc(NC(=O)c3ccc(Br)o3)cc2)CC1	none
Cc1[nH]nc(-c2cccnc2)c1N=NN(C)C	none
Cc1ccc(Cl)c2c1NC(=O)C2(O)CC(=O)c1ccc(Br)cc1 (stereo not given)	OPRM1-OPRD1 inv 30.1 | MOR-DOR inv conf inactive | HTR5A inv ctr2 inactive
Cn1c(=O)[nH]c(=O)c2c1nc(N1CCNCC1)n2Cc1cccc2ccccc12	OPRM1-OPRD1 inv 38.2 | MOR-DOR inv conf inactive | HTR5A inv ctr2 inactive
O=C1C(=O)N(CCS(=O)(=O)c2ccccc2)c2ccc(F)cc21	OPRM1-OPRD1 inv 53 | MOR-DOR inv conf inactive | HTR5A inv ctr2 inactive
Cc1ccc(NNC(=O)C(=O)N2CCCCC2)cc1	OPRM1-OPRD1 inv 28 | MOR-DOR inv conf inactive | HTR5A inv ctr2 inactive
Nc1ccc(C(=O)OCC(=O)c2cccc([N+](=O)[O-])c2)cc1	none
O=C(OCC(=O)c1ccc(Cl)cc1Cl)c1ccccn1	OPRM1-OPRD1 inv 50 | MOR-DOR inv conf inactive | HTR5A inv ctr2 inactive
O=C(O)c1ccc(N/N=C/c2cc3cc4c(cc3nc2Cl)OCCO4)cc1	none
O=S(=O)(Nc1ccc(Cl)c(Cl)c1)N1CCOCC1	none
O=C1C(=O)N(CCS(=O)(=O)c2ccccc2)c2ccccc21	OPRM1-OPRD1 inv 58 | MOR-DOR inv conf inactive | HTR5A inv ctr2 inactive
CCCCNc1ncnc2[nH]ncc12	none
COc1ccc(C2=NN(CN3C(=O)C(=O)c4ccccc43)C(c3ccc(Br)cc3)C2)cc1 (stereo not given)	none
COc1ccc(CC(=O)Nc2cc(S(=O)(=O)Nc3ccc(OC)cc3)ccc2OC)cc1	none
NC(=S)c1cc2ccc(O)cc2oc1=O	OPRM1-OPRD1 inv 31 | MOR-DOR inv conf inactive | HTR5A inv ctr2 inactive
O=C(CNS(=O)(=O)c1ccccc1)OCC(=O)c1cccc([N+](=O)[O-])c1	OPRM1-OPRD1 inv 61 | MOR-DOR inv conf inactive | HTR5A inv ctr2 inactive
COc1cc2c(cc1OC)CN(C(=O)Nc1ccccc1Cl)CC2	none
